Experimental data reported in PubChem BioAssay (NCI).
The panel holds about 83,000 compounds, 20% with a hit somewhere; the sample as a whole holds those more often.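 Treatment: one concentration, 48 hours, 96-well format. Scoring: percent growth, with anything below 10 considered active.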 The source made the active and inactive calls.

Columns and labels:
Assay in all cases: NCI-60 one-dose screen, 48 h (100 = growth as untreated, 0 = no growth, -100 = all killed)
Settings in all cases: 10 µM
DU-145 prostate = test system: DU-145 prostate
K-562 leukemia = test system: K-562 leukemia
MALME-3M melanoma = test system: MALME-3M melanoma
MDA-MB-231 breast = test system: MDA-MB-231 breast
RXF 393 renal = test system: RXF 393 renal
SF-268 CNS = test system: SF-268 CNS
SF-295 CNS = test system: SF-295 CNS
SF-539 CNS = test system: SF-539 CNS
M14 melanoma = test system: M14 melanoma
HCT-15 colon = test system: HCT-15 colon
HT29 colon = test system: HT29 colon
SNB-75 CNS = test system: SNB-75 CNS
SNB-19 CNS = test system: SNB-19 CNS
U251 CNS = test system: U251 CNS
PC-3 prostate = test system: PC-3 prostate
SK-MEL-5 melanoma = test system: SK-MEL-5 melanoma
UACC-62 melanoma = test system: UACC-62 melanoma
LOX IMVI melanoma = test system: LOX IMVI melanoma
SK-MEL-28 melanoma = test system: SK-MEL-28 melanoma

Measured: growth

CNC(=O)c1cn2c3c(c(N4CCN(C)CC4)c(F)cc3c1=O)OC[C@@H]2C
inactive: DU-145 prostate 104% | K-562 leukemia 102% | MALME-3M melanoma 106% | MDA-MB-231 breast 102% | RXF 393 renal 103% | SF-268 CNS 97% | SF-295 CNS 98.7% | SF-539 CNS 105% | M14 melanoma 106% | HCT-15 colon 102% | HT29 colon 96.2% | SNB-75 CNS 84.1% | SNB-19 CNS 106% | U251 CNS 99.5% | PC-3 prostate 96.2% | SK-MEL-5 melanoma 101% | UACC-62 melanoma 103% | LOX IMVI melanoma 94.8%

CC(=O)N[C@H](C(=O)N[C@@H](CCCNC(=N)N)C(=O)N[C@@H](CCCCN)C(=O)N[C@@H](CCCNC(=N)N)C(=O)N[C@]1(C)CCC/C=C\CCC[C@@](C)(C(=O)N[C@@H](CC(C)C)C(=O)N[C@@H](CC(C)C)C(=O)N[C@@H](CCC(N)=O)C(=O)N[C@@H](CCC(=O)O)C(=O)N[C@@H](CCCNC(=N)N)C(=O)N[C@@H](CCC(=O)O)C(=O)N[C@@H](CC(C)C)C(=O)N[C@H](C(=O)N[C@@H](CCC(=O)O)C(N)=O)C(C)C)NC(=O)[C@H](CCCNC(=N)N)NC(=O)[C@H](CC(C)C)NC1=O)C(C)C
inactive: DU-145 prostate 99.7% | K-562 leukemia 104% | MALME-3M melanoma 137% | MDA-MB-231 breast 108% | RXF 393 renal 119% | SF-268 CNS 101% | SF-295 CNS 106% | SF-539 CNS 102% | M14 melanoma 107% | HCT-15 colon 109% | HT29 colon 95.3% | SNB-75 CNS 119% | SNB-19 CNS 105% | U251 CNS 100% | PC-3 prostate 104% | SK-MEL-5 melanoma 102% | UACC-62 melanoma 105% | LOX IMVI melanoma 105% | SK-MEL-28 melanoma 111%

CC(C)(C)c1ccc(S(=O)(=O)Oc2ccc(NC(=O)C3CCCCC3)cc2)cc1
inactive: DU-145 prostate 59.2% | K-562 leukemia 27% | MALME-3M melanoma 78.9% | MDA-MB-231 breast 72% | RXF 393 renal 65.1% | SF-268 CNS 70.6% | SF-295 CNS 22.8% | SF-539 CNS 73.2% | M14 melanoma 60.1% | HCT-15 colon 36.8% | HT29 colon 44.9% | SNB-75 CNS 80.1% | SNB-19 CNS 49.2% | U251 CNS 43.9% | PC-3 prostate 22.3% | SK-MEL-5 melanoma 26.3% | UACC-62 melanoma 31.1% | LOX IMVI melanoma 48.7% | SK-MEL-28 melanoma 66.8%

COc1ccc(/C=C/C(=O)C(=O)/C=C/c2ccc(OC)c(OC)c2)cc1OC
inactive: DU-145 prostate 22.5% | MALME-3M melanoma 54.5% | SF-268 CNS 13.2% | SF-295 CNS 73.8% | SNB-75 CNS 64.9% | SNB-19 CNS 33.1% | PC-3 prostate 43.6% | SK-MEL-5 melanoma 77.9%
active: K-562 leukemia 7.11% | MDA-MB-231 breast 2.99% | RXF 393 renal -63.3% | SF-539 CNS 6.56% | M14 melanoma -10.5% | HCT-15 colon -3.56% | HT29 colon -35.2% | U251 CNS 6.4% | UACC-62 melanoma -10.8% | LOX IMVI melanoma -66.4% | SK-MEL-28 melanoma -9.43%

CCn1cc(CNc2ccc(C(=O)Nc3ccc4ccccc4c3)cc2)c(C)n1
inactive: DU-145 prostate 61.2% | K-562 leukemia 59.5% | MALME-3M melanoma 62.5% | MDA-MB-231 breast 83.8% | RXF 393 renal 86% | SF-268 CNS 76.4% | SF-295 CNS 64.2% | SF-539 CNS 83.3% | M14 melanoma 45.1% | HCT-15 colon 55.8% | HT29 colon 75.7% | SNB-75 CNS 71.8% | SNB-19 CNS 77.6% | U251 CNS 84.5% | UACC-62 melanoma 60% | LOX IMVI melanoma 62.5% | SK-MEL-28 melanoma 77.8%
active: SK-MEL-5 melanoma -31.5%

CC(=O)N[C@H](C(=O)N[C@@H](CCCNC(=N)N)C(=O)N[C@@H](CCCCN)C(=O)N[C@@H](CCCNC(=N)N)C(=O)NC(C(=O)N[C@@H](CC(C)C)C(=O)N[C@@H](CCCNC(=N)N)C(=O)N[C@@]1(C)CCC/C=C\CCC[C@@](C)(C(=O)N[C@@H](CCCNC(=N)N)C(=O)N[C@@H](CCC(=O)O)C(=O)N[C@@H](CC(C)C)C(=O)N[C@H](C(=O)N[C@@H](CCC(=O)O)C(N)=O)C(C)C)NC(=O)[C@H](CCC(N)=O)NC(=O)[C@H](CC(C)C)NC(=O)[C@H](CC(C)C)NC1=O)[C@@H](C)O)C(C)C (some centres undefined)
active: DU-145 prostate -58.3% | K-562 leukemia -44.5% | MALME-3M melanoma -68.7% | MDA-MB-231 breast -52.1% | RXF 393 renal -43.9% | SF-268 CNS -80.9% | SF-295 CNS -4.34% | SF-539 CNS -78% | M14 melanoma -61.2% | SNB-75 CNS -16.4% | U251 CNS -35.7% | PC-3 prostate -75.5% | SK-MEL-5 melanoma -83.9% | UACC-62 melanoma -68.1% | SK-MEL-28 melanoma -37.7%
inactive: HCT-15 colon 16.2% | HT29 colon 26.9% | SNB-19 CNS 31.7% | LOX IMVI melanoma 33.2%

COc1cc(-c2csc(NC(=O)Nc3ccc(Cl)c(C(F)(F)F)c3)n2)cc(OC)c1OC
inactive: DU-145 prostate 14.4% | K-562 leukemia 14.2% | SF-268 CNS 21.3% | HCT-15 colon 10.5% | SNB-19 CNS 13.2%
active: MALME-3M melanoma -28.1% | MDA-MB-231 breast -32.2% | RXF 393 renal -6.49% | SF-295 CNS -34.7% | SF-539 CNS 5.05% | M14 melanoma -4.86% | HT29 colon 4.27% | SNB-75 CNS -7.01% | U251 CNS -9.73% | PC-3 prostate -0.311% | SK-MEL-5 melanoma -79.9% | UACC-62 melanoma 1.56% | LOX IMVI melanoma -19.2%

C[C@@H](C[C@H](CCO)c1ccccc1)c1ccc2ccccc2c1
active: DU-145 prostate -40.9% | K-562 leukemia -35.2% | MALME-3M melanoma -87.6% | MDA-MB-231 breast -73.6% | RXF 393 renal -87.4% | SF-268 CNS -70.4% | SF-295 CNS -89.2% | SF-539 CNS -82.7% | M14 melanoma -84.2% | HCT-15 colon -75% | HT29 colon -72.8% | SNB-75 CNS -8.12% | SNB-19 CNS -78.3% | U251 CNS -95% | PC-3 prostate -89.2% | SK-MEL-5 melanoma -87.9% | UACC-62 melanoma -76.2% | LOX IMVI melanoma -94.5%

COc1cc2c3c(n(C4CCNCC4)c(=O)c2cc1OC)-c1cc2c(cc1C3=O)OCO2
active: DU-145 prostate -92.8% | K-562 leukemia -48.8% | MALME-3M melanoma -68.4% | MDA-MB-231 breast -69.1% | RXF 393 renal -56.4% | SF-268 CNS -60% | SF-295 CNS -70.7% | SF-539 CNS -65.8% | M14 melanoma -76.1% | HCT-15 colon -73.8% | HT29 colon -58.3% | SNB-75 CNS -61.7% | SNB-19 CNS -54.8% | U251 CNS -64.3% | SK-MEL-5 melanoma -89.3% | UACC-62 melanoma -76.6% | LOX IMVI melanoma -73.1%

CCn1c(SCCc2ccccc2)nnc1-c1nn(-c2ccc(Cl)cc2Cl)c(-c2ccc(Cl)cc2)c1C
inactive: DU-145 prostate 84.7% | K-562 leukemia 48.1% | MALME-3M melanoma 96% | MDA-MB-231 breast 81.1% | RXF 393 renal 66% | SF-268 CNS 77.4% | SF-295 CNS 65.7% | SF-539 CNS 85.9% | M14 melanoma 72.8% | HCT-15 colon 45.6% | HT29 colon 67.2% | SNB-75 CNS 90.7% | SNB-19 CNS 76.7% | U251 CNS 54.7% | PC-3 prostate 39.8% | SK-MEL-5 melanoma 74.3% | UACC-62 melanoma 68.6% | LOX IMVI melanoma 63.8% | SK-MEL-28 melanoma 79.2%

COc1cc2c3c(n([C@H]4CCOC4)c(=O)c2cc1OC)-c1cc2c(cc1C3=O)OCO2
inactive: DU-145 prostate 19.8% | K-562 leukemia 59.6% | MALME-3M melanoma 78% | MDA-MB-231 breast 91.8% | RXF 393 renal 41.7% | SF-268 CNS 31.7% | M14 melanoma 23% | HCT-15 colon 56.1% | HT29 colon 40.9% | SNB-75 CNS 31.9% | SNB-19 CNS 31.2% | U251 CNS 11.9% | UACC-62 melanoma 11.3% | SK-MEL-28 melanoma 72%
active: SF-295 CNS -5.69% | SF-539 CNS 1% | SK-MEL-5 melanoma 7.91% | LOX IMVI melanoma 4.78%

COc1ccc(-c2cc(-c3cc(OC)ccc3OC)nc(N)c2C#N)cc1
inactive: DU-145 prostate 96.2% | K-562 leukemia 89.5% | MALME-3M melanoma 36.9% | MDA-MB-231 breast 56.3% | RXF 393 renal 70.5% | SF-268 CNS 40.1% | SF-295 CNS 64.7% | SF-539 CNS 57.8% | M14 melanoma 79.8% | HCT-15 colon 51.2% | HT29 colon 60.7% | SNB-75 CNS 16.3% | SNB-19 CNS 48.8% | U251 CNS 61.2% | SK-MEL-5 melanoma 63% | UACC-62 melanoma 42.3% | LOX IMVI melanoma 58.6% | SK-MEL-28 melanoma 88.5%

COc1ccc(C(=O)CSc2nc(-c3cc(OC)ccc3OC)cc(-c3ccc(OC)cc3)c2C#N)cc1
inactive: DU-145 prostate 108% | K-562 leukemia 102% | MALME-3M melanoma 110% | MDA-MB-231 breast 102% | RXF 393 renal 107% | SF-268 CNS 90% | SF-295 CNS 100% | SF-539 CNS 86.5% | M14 melanoma 93.9% | HCT-15 colon 92.1% | HT29 colon 92.2% | SNB-75 CNS 90.1% | SNB-19 CNS 99.9% | U251 CNS 104% | SK-MEL-5 melanoma 99.1% | UACC-62 melanoma 93.7% | LOX IMVI melanoma 91.4%

O=C(CCCCNC(=O)c1nc(-c2ccccc2)n(-c2ccccc2)n1)NO
inactive: DU-145 prostate 98.6% | K-562 leukemia 81.7% | MALME-3M melanoma 23.5% | MDA-MB-231 breast 86.2% | RXF 393 renal 84.2% | SF-268 CNS 90.1% | SF-295 CNS 93.6% | SF-539 CNS 65.1% | M14 melanoma 66.8% | HCT-15 colon 91.3% | HT29 colon 73.6% | SNB-75 CNS 70.8% | SNB-19 CNS 86% | U251 CNS 65.9% | SK-MEL-5 melanoma 62.2% | UACC-62 melanoma 37.5% | LOX IMVI melanoma 96.9% | SK-MEL-28 melanoma 75.2%

COc1cc(Cc2cc(-c3ccccc3)n[nH]c2=O)cc(OC)c1OC
inactive: DU-145 prostate 84.2% | K-562 leukemia 19.3% | MALME-3M melanoma 71.8% | MDA-MB-231 breast 54.7% | RXF 393 renal 60% | SF-268 CNS 69.8% | SF-295 CNS 61.3% | SF-539 CNS 61.4% | M14 melanoma 18.4% | HCT-15 colon 34.5% | HT29 colon 18.3% | SNB-75 CNS 55.5% | SNB-19 CNS 62.9% | U251 CNS 48.7% | PC-3 prostate 61.9% | SK-MEL-5 melanoma 50.4% | UACC-62 melanoma 43.3% | LOX IMVI melanoma 45.5% | SK-MEL-28 melanoma 70%
